Laboratory results as given in the supplement of paper PMC12350171.
Where a name gives a salt, the structure may show the parent alone. Unmarked numbers belong to inactive results.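 Rule for the calls: active = AUC significantly below DMSO controls by Student t-fit with adjusted P under 0.01; inactive = not significantly reduced.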

tested on: Haemophilus parainfluenzae; test: growth AUC normalised to DMSO control (fraction of control); higher = less growth inhibition, active = hit call of the paper; conditions: 20 µM
Method in brief: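 Pathogens passaged twice anaerobically were inoculated at a starting OD578 of 0.01 into pre-reduced mGAM plates with drug at 20 μM and 1% DMSO, sealed with breathable membranes. Haemophilus parainfluenzae medium was supplemented with hemin and NAD. OD578 was read hourly for 24 h, with three biological replicates. Growth-curve AUC was computed by the trapezoidal rule up to the exponential-to-stationary transition and normalised to DMSO controls on the same plate.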

Compound | growth AUC normalised to DMSO control
CCOC(=O)Nc1ccc2c(c1)N(C(=O)CCN1CCOCC1)c1ccccc1S2 [Moricizine hydrochloride] | 0.998
O=C1CN(/N=C/c2ccc([N+](=O)[O-])o2)C(=O)N1 [Nitrofurantoin] | 0.369 (active)
CCCCN(CCCC)CCC(O)c1cc2c(Cl)cc(Cl)cc2c2cc(C(F)(F)F)ccc12 (stereo unspecified) [Halofantrine hydrochloride] | 1.06
CN(C(=O)CN(CCO)CC(=O)N(C)C(C)(C)Cc1ccccc1)C(C)(C)Cc1ccccc1 [Oxethazaine] | 0.737
COc1ccc2c3c1O[C@H]1C[C@@H](O)C=C[C@@]31CCN(C)C2 [Galanthamine hydrobromide] | 0.988
C=C1c2c(Cl)ccc(O)c2C(O)=C2C(=O)[C@]3(O)C(O)=C(C(N)=O)C(=O)[C@@H](N(C)C)[C@@H]3[C@@H](O)[C@H]12.O=C(O)c1cc(S(=O)(=O)O)ccc1O [Meclocycline sulfosalicylate] | 0.0341 (active)
